# Source: PubChem BioAssay (NCI)
# About 83,000 compounds went through this panel and 20% of them were active in at least one assay; those are over-represented in the sample as a whole.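 In brief: 96-well plates, 48 h treatment, single concentration, percent growth endpoint.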 Calls of active or inactive are those of the source. The calls were made as follows: active = growth percent below 10; inactive = the rest.
# Assays:
# Experiment in all cases: NCI-60 one-dose screen, 48 h (100 = growth as untreated, 0 = no growth, -100 = all killed)
# Details in all cases: 10 µM
# T-47D breast = system: T-47D breast
# BT-549 breast = system: BT-549 breast
# MDA-MB-435 melanoma = system: MDA-MB-435 melanoma
# SW-620 colon = system: SW-620 colon
# MCF7 breast = system: MCF7 breast
# HCT-116 colon = system: HCT-116 colon
# HCC-2998 colon = system: HCC-2998 colon
# KM12 colon = system: KM12 colon
# MDA-MB-468 breast = system: MDA-MB-468 breast
SMILES,growth (T-47D breast),growth (BT-549 breast),growth (MDA-MB-435 melanoma),growth (SW-620 colon),growth (MCF7 breast),growth (HCT-116 colon),growth (HCC-2998 colon),growth (KM12 colon),growth (MDA-MB-468 breast)
O=C(CNc1nc(-c2ccccc2)cs1)Nc1cccc(Cl)c1,7.64% (active),25.8% (inactive),42.1% (inactive),35.9% (inactive),21.8% (inactive),27.6% (inactive),33.2% (inactive),23.6% (inactive),10.7% (inactive)
c1ccc(C(=C(c2ccc(OCCN3CCCCC3)cc2)c2ccc(OCCN3CCCCC3)cc2)C2CCCC2)cc1,-1.48% (active),-54.7% (active),-98.5% (active),-62.6% (active),-71.1% (active),-62.8% (active),-99.5% (active),-80.5% (active),-87.8% (active)
C=C[C@H]1[C@H](O[C@@H]2OC(CO)[C@@H](O)[C@H](O)C2OC(=O)c2c(O)cc(O)cc2-c2cccc(O)c2)OC=C2C(=O)OCC[C@H]21 (stereo partly drawn),99.3% (inactive),94.8% (inactive),102% (inactive),105% (inactive),93.5% (inactive),94.4% (inactive),106% (inactive),103% (inactive),96.5% (inactive)
Cc1ccc2nc(COc3ccc(C(=O)NNC(=S)NC(=O)c4ccccc4)cc3)[nH]c2c1,60.5% (inactive),81.8% (inactive),64.3% (inactive),39.5% (inactive),30.6% (inactive),38.5% (inactive),66.1% (inactive),49.4% (inactive),55.6% (inactive)
N#Cc1ccc(NC(=O)CSc2ccc(-c3ccc(Br)cc3)nn2)cc1,46.9% (inactive),70.5% (inactive),65.1% (inactive),91.1% (inactive),56.2% (inactive),64% (inactive),92.9% (inactive),76.7% (inactive),62.5% (inactive)
CN1CCN(Cc2ccc(C(=O)Nc3cccc(Nc4ccc5cc(O)ccc5n4)c3)cc2C(F)(F)F)CC1,-11.7% (active),78.1% (inactive),-85.5% (active),-83.1% (active),-78.4% (active),1.51% (active),-97.3% (active),-48% (active),-89.4% (active)
COc1ccc(/C=C/C(=O)c2ccc(S(=O)(=O)NCCNc3nc(Nc4ccc(F)cc4)nc(N(C)C)n3)cc2)cc1,18.4% (inactive),36.2% (inactive),25.1% (inactive),26.4% (inactive),-15.2% (active),-67% (active),59.3% (inactive),-26.1% (active),-3.57% (active)
